In PubChem BioAssay (EPA / NIEHS):
Values joined by “and” are separate entries in the source; they are usually repeats but may differ in a detail not shown here. Equal values may be shown once. A structure can be active in one record and inactive in another. Active and inactive are the calls of the source. How the source made its calls: active means hit-call score of the fitted dose curve at least 0.9, where 1 is the maximum; inactive means score below 0.9.

The molecules below were run against Retinoic acid receptor alpha (Homo sapiens) (UniProt P10276) (assay: ATG_DR5_RAR_CIS: Attagene CIS-FACTORIAL HepG2 Assay for human Retinoic Acid Receptor Alpha (RARE), DR5 submotif (AID 2282934;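 on AC50: reporter responds to endogenous RAR alpha beta and gamma in HepG2 not RARA alone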)). Conditions: HepG2 Attagene cis-factorial RARE DR5 reporter, mRNA; actives raise or lower the signal.
Chain of Retinoic acid receptor alpha (Homo sapiens) (P10276 whole entry, looked up): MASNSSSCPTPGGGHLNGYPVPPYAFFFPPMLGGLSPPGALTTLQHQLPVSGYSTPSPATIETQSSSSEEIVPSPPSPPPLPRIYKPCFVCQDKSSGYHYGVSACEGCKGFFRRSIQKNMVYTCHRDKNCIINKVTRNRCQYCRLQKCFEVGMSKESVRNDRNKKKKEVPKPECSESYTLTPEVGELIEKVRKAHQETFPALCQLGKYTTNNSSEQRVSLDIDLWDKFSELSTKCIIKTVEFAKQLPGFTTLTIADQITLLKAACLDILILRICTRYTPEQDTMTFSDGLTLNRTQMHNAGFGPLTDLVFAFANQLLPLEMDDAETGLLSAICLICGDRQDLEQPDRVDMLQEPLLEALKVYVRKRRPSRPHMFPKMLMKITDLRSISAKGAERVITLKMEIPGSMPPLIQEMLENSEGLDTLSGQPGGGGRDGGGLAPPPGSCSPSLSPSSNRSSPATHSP
Procedure: ATG_CIS is a cell-based, multiplexed-readout assay that uses HepG2, a human liver cell line, with measurements taken at 24 hours after chemical dosing in a 24-well plate.ATG_DR5_RAR_CIS is one of 52 assay component(s) measured or calculated from the ATG_CIS assay. It is designed to make measurements of mRNA induction, a form of inducible reporter, as detected with fluorescence intensity signals by Reverse transcription polymerase chain reaction (RT-PCR) and Capillary electrophoresis technology.Data from the assay component ATG_DR5_RAR_CIS was analyzed into 1 assay endpoint. This assay endpoint, ATG_DR5_CIS, was analyzed with bidirectional fitting relative to DMSO as the negative control and baseline of activity. Using a type of inducible reporter, measures of mRNA for gain or loss-of-signal activity can be used to understand the reporter gene at the transcription factor-level as they relate to the gene RARA and RARB and RARG. Furthermore, this assay endpoint can be referred to as a primary readout, because this assay has produced multiple assay endpoints where this one serves a reporter gene function. To generalize the intended target to other relatable targets, this assay endpoint is annotated to the nuclear receptor intended target family, where the subfamily is non-steroidal.
Human liver HepG2 cells are transiently transfected with multiple reporter transcription units (MRTUs) in 6-well plates using FuGene 6 reagent (Roche; 3 ml FuGene/1 mg DNA). The MRTU constructs are regulated by a cis-regulating element (promoter). […] A major difference between the CIS and TRANS system is that in CIS activities of endogenous TFs are measured, whereas the TRANS assay evaluates changes in activities of exogenous, chimeric NR-Gal4 proteins. […] At the end of 24 hour incubation, total RNA was isolated using TriZol reagent (Invitrogen). The isolated RNA is then reverse-transcribed using oligo(dT) primer and Mo-MLV reverse transcriptase (Invitrogen) with DNAse I (Ambion) treatment for 30 min. The one-tenth of the produced cDNA was amplified by PCR using Taq DNA polymerase (Invitrogen) and two reporter sequence-specific primers. The PCR products were fluorescently labeled by primer extension with 6-arboxyfluorescein (6-FAM) 5'-labeled reporter sequence-specific primer (2 min at 95 C, 20 s at 68 C and 10 min at 72 C) and these products were digested with 5U of HpaI (New England Biolabs) for 2h at 37 C. The fragments were purified using Qiaquick PCR columns (Qiagen), analyzed on an ABI 3130xL genetic analyzer (Applied Biosystems) with peak positions identified by using a set of X-rhodamine (ROX)-labeled MapMarker1000 molecular weight standards (BioVentures). The raw capillary electrophoresis data was processed using Attagraph software (Attagene).

SMILES | outcome | AC50
CCNc1nc(NC(C)(C)C)nc(SC)n1 | inactive | –
O=C(O)Cc1ccccc1 | inactive | –
O=C(O)C(F)(F)C(F)(F)C(F)(F)C(F)(F)C(F)(F)C(F)(F)C(F)(F)C(F)(F)C(F)(F)C(F)(F)F | inactive | 129 µM (active)
CC(C)(c1ccc(OCC2CO2)cc1)c1ccc(OCC2CO2)cc1 (stereo not given) | inactive | –
CCCCCCCCc1ccc(O)cc1 | inactive | –
ClC1=C(Cl)[C@]2(Cl)[C@@H]3[C@@H](Cl)[C@@H](Cl)C[C@@H]3[C@@]1(Cl)C2(Cl)Cl | inactive | –
O=CC=O | inactive | –
COP(=S)(OC)Oc1ccc(S(=O)(=O)N(C)C)cc1 | inactive | –
CC(=O)[O][Hg][c]1ccccc1 | – | 1.24 µM (active)
CCOP(=S)(OCC)Oc1ccc(S(C)=O)cc1 (stereo not given) | inactive | –
O=C/C=C/c1ccccc1 | inactive | –
O=[N+]([O-])c1ccc(O)c([N+](=O)[O-])c1 | inactive | –
c1cc[c]([Hg][c]2ccccc2)cc1 | inactive | –
O=C(O)C(F)(F)C(F)(F)C(F)(F)C(F)(F)C(F)(F)C(F)(F)F | inactive | –
O=C(Nc1ccc2[nH]ccc2c1)c1cc2cc(F)ccc2n1Cc1cccc(F)c1 | inactive | –
CC(=O)C=C(C)C | inactive | –
CN(C)N=O | inactive | –
ClCC(Cl)CCl | inactive | –
Clc1ccc(COC(Cn2ccnc2)c2ccc(Cl)cc2Cl)cc1 (stereo not given) | inactive | –

SMILES | outcome | AC50
CCCCC(CC)CO[N+](=O)[O-] (stereo not given) | – | 99.5 µM (active)
O=C1C2(Cl)C3(Cl)C4(Cl)C(Cl)(Cl)C5(Cl)C3(Cl)C1(Cl)C5(Cl)C24Cl (stereo not given) | inactive | 20.9 µM (active)
COC(=O)Cc1ccccc1 | inactive | –
C[C@]12CCC(=O)C[C@@H]1CC[C@@H]1[C@@H]2CC[C@]2(C)[C@@H](O)CC[C@@H]12 | inactive | –
CC(C#N)CCC#N (stereo not given) | inactive | –
Fc1ccc(C2(Cn3cncn3)OC2c2ccccc2Cl)cc1 (stereo not given) | inactive | –
CC(C)c1cccc(C(C)C)c1O | inactive | –
COc1cccc(C=O)c1 | inactive | –
Nc1ccc(N=Nc2ccc(-c3ccc(N=Nc4c(S(=O)(=O)O)cc5cc(S(=O)(=O)O)c(N=Nc6ccccc6)c(O)c5c4N)cc3)cc2)c(N)c1 | inactive | –
Cc1cc(Cl)ccc1O[C@H](C)C(=O)O | inactive | –
COP(=O)(OC)O/C(=C\Cl)c1cc(Cl)c(Cl)cc1Cl | inactive | –
BrCCBr | inactive | –
CCN1CCC2(CC1)COc1cc3c(cc12)N(C(=O)c1ccc(-c2ccc(-c4nnc(C)o4)cc2C)cc1)CC3 | inactive | –
CCSC(C)CC1CC(=O)C(C(CC)=NOC/C=C/Cl)=C(O)C1 (stereo not given) | inactive | –
C(=NC1CCCCC1)=NC1CCCCC1 | inactive | –
O=C(Cl)c1ccc(Cl)cc1 | inactive | –
COC(=O)c1sccc1S(=O)(=O)NC(=O)Nc1nc(C)nc(OC)n1 | inactive | –
Oc1c(I)cc(I)cc1I | inactive | –
COc1cc(-c2ccc(N)c(OC)c2)ccc1N | – | 2.98 µM (active) and 19.8 µM (active)
